Each structure is given as a SMILES string. A number with no mark means an inactive call. Records with an inconclusive call do not appear. Calls of active or inactive are those of the source. Unless noted, calls follow the shape of the full dose curve.

Assay [1] in a line: Nuclear factor erythroid 2-related factor 2/antioxidant responsive element (Nrf2/ARE) small molecule agonists: qHTS cell viability counter screen in human keratinocytes (AID 1919968; active = well fitted curve in the direction sought with a large enough effect in the repeat runs; an effect the other way counts as inactive or inconclusive; also: nearly all actives have a fitted effect of over 55% in size). Summed up:
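Stably transfected HaCaT (KeratinoSens), 1,500/well. Test agents in DMSO were applied for 23 h, 37 C/5% CO2. CellTiter-Fluor was incubated 1 h before the fluorescence read.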
For orientation: In qHTS, concentration-response curves come from the screen itself.

The nature of assay [2]: Nuclear factor erythroid 2-related factor 2/antioxidant responsive element (Nrf2/ARE) small molecule agonists: luciferase reporter gene qHTS assay in human keratinocytes (AID 1919969). Also: nearly all actives have a fitted effect of over 35% in size. Also: potency is read from the fitted curve at half-maximal effect. For orientation: A reporter such as luciferase makes a cellular process visible.
The target of assay [3] is Gonadotropin-releasing hormone receptor (Homo sapiens) (UniProt P30968). The assay is described as follows: Human gonadotropin-releasing hormone receptor (GnRHR) small molecule agonists, calcium flux assay in GnRHR-HEK293 cells (AID 1920063). Also: nearly all actives have a fitted effect of over 35% in size. In a few lines: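 Stable human GnRHR HEK293 line. 18 h plating, then calcium dye for 1 h at 37 C. Agonist-mode compound addition from DMSO stocks; fluorescence monitored 3 min.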
(A change in cytosolic calcium serves as a functional read-out for many receptors and channels.)

Assay [4] addresses KiSS-1 receptor (Homo sapiens) (UniProt Q969F8). The assay is described as follows: Human kisspeptin (KISS1R) small molecule agonists, calcium flux assay in KISS1R-HEK293 cells (AID 1920064; active = well fitted curve in the direction sought with a large enough effect in the repeat runs; an effect the other way counts as inactive or inconclusive). Summed up:
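After overnight (18 h) culture at 37 C/5% CO2, human KISS1R-HEK293 cells received calcium dye for 1 h, then test compound; emission at 540 nm (excitation 480 nm) was tracked for 3 min.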

The nature of assay [5]: G protein-coupled receptor (GPCR) small molecule agonists, calcium flux assay: HEK293 wild type cell line counter screen (AID 1920065). In a few lines:
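Following 18 h incubation at 37 C/5% CO2, plates got calcium dye for 1 h; compounds, ATP or DMSO were then pinned in and fluorescence followed kinetically (480/540 nm).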

Assay [6] is described as follows: p53 small molecule agonists, cell-based qHTS assay with human liver microsomes (AID 1963577). Summed up: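 In this qHTS, p53 response-element beta-lactamase cells receive test compound together with a microsome/NADPH activating system (0.5 mg/mL final each) and are incubated 16 h at 37 C before LiveBLAzer fluorescence detection.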
The nature of assay [7]: p53 small molecule agonists, cell-based qHTS assay with rat liver microsomes (AID 1963578). In a few lines: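 Agonist mode in p53RE-bla reporter cells, with compounds co-incubated 16 h at 37 C alongside 0.5 mg/mL rat liver microsomes and 0.5 mg/mL NADPH (final), followed by a 2 h LiveBLAzer detection step.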
Assay [8] in a line: p53 small molecule agonists, cell-based qHTS assay with human liver microsomes: qHTS cell viability counter screen (AID 1963579). Also: nearly all actives have a fitted effect of over 45% in size. Summed up:
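Metabolically activated exposure: compounds, human liver microsomes and NADPH (0.5 mg/mL final apiece) were added to p53RE-bla cells seeded 5 h earlier, left 16 h at 37 C, and then assessed for viability by CellTiter-Glo luminescence.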

Assay [9] in a line: p53 small molecule agonists, cell-based qHTS assay with rat liver microsomes: qHTS cell viability counter screen (AID 1963580). Also: nearly all actives have a fitted effect of over 45% in size. In a few lines: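 Counter screen for cytotoxicity under metabolic activation: rat liver microsomes and NADPH, 0.5 mg/mL final each, added with compounds to p53RE-bla HCT-116 cells; 16 h at 37 C, then ATP luminescence read.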
Assay [10] can be described thus: p53 small molecule agonists, cell-based qHTS assay: qHTS cell viability counter screen (AID 1963581). Also: nearly all actives have a fitted effect of over 45% in size. Summed up:
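qHTS counter screen: 16 h compound exposure at 37 C of p53RE-bla HCT-116 cells (4,000 per well, seeded 5 h prior), cell viability by ATP luminescence.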

Assay [11] in a line: p53 small molecule agonists, cell-based qHTS assay (AID 1963582; active = well fitted activation curve with a large enough effect in the signal ratio in the repeat runs, not every such curve was filed as active; the % refers to the signal ratio). In a few lines: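 Measured: fluorescence from cleaved LiveBLAzer substrate. System: p53RE-bla cells, 16 h compound treatment at 37 C, 2 h substrate step at room temperature.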
Assay [12] deals with 5-hydroxytryptamine receptor 2A (Homo sapiens) (UniProt P28223). The assay is described as follows: 5-hydroxytryptamine receptor 2A (HTR2A) small molecule antagonists, cell-based qHTS assay (AID 1963586). Also: nearly all actives have a fitted effect of over 45% in size. Summed up: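 CHO cells stably expressing human HTR2A were plated for 18 h at 37 C, then loaded with calcium dye for 1 h. Compounds were preincubated 5 min at room temperature before DOI (4 nM solution) was added. Kinetic fluorescence was read for 3 min.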

The target is the same in assay [13]. The assay is described as follows: 5-hydroxytryptamine receptor 2A (HTR2A) small molecule agonists, cell-based qHTS assay (AID 1963587). Also: nearly all actives have a fitted effect of over 30% in size. Also: potency is read from the fitted curve at half-maximal effect. In a few lines: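 HTR2A-CHO cells, plated 18 h at 37 C/5% CO2, dye-loaded 1 h at 37 C; compounds in DMSO added by pin tool (agonist mode). Intracellular calcium flux read as kinetic fluorescence on FDSS over 2 min at 1 s intervals.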

The target in assay [14] is Muscarinic acetylcholine receptor M1 (Homo sapiens) (UniProt P11229). As to the kind of experiment: Cholinergic receptor muscarinic 1 (CHRM1) small molecule antagonists, cell-based qHTS assay (AID 1963588). Also: nearly all actives have a fitted effect of over 40% in size. Also: potency is read from the fitted curve at half-maximal effect. In a few lines:
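Compounds were tested at 15 concentrations in three independent runs. Dye-loaded CHRM1-CHO cells were exposed 5 min at room temperature before stimulation by acetylcholine added at 50nM. Intracellular calcium was read kinetically on FDSS for 3 min.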

The target is the same in assay [15]. As to the kind of experiment: Cholinergic receptor muscarinic 1 (CHRM1) small molecule agonists, cell-based qHTS assay (AID 1963589). Also: nearly all actives have a fitted effect of over 35% in size. Summed up:
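Kinetic fluorescence (1 s intervals) of calcium-sensitive dye in human M1 CHO cells after compound addition; cells pre-incubated 18 h at 37 C/5% CO2 and dye-loaded 1 h.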

Assay [16] can be described thus: cAMP Responsive Elements (CRE) small molecule agonists, cell-based qHTS assay (AID 1963590). Summed up:
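Test agents in DMSO were incubated 3 h at 37 C/5% CO2 with CRE-bla HEK 293T cells seeded 18 h earlier; LiveBLAzer B/G FRET substrate was added and read after 2 h at room temperature.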

Assay [17] can be described thus: cAMP Responsive Elements (CRE) small molecule antagonists, cell-based qHTS assay (AID 1963591; active = well fitted inhibition curve with a large enough effect in the signal ratio in the repeat runs, not every such curve was filed as active; the % refers to the signal ratio). Summed up: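 Reporter line CRE-bla HEK 293T in dialyzed-FBS DMEM; cells preincubated 18 h, treated 3 h with compound plus NKH477 (0.25 uM final); LiveBLAzer FRET, 2 h RT.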
The target in assay [18] is Beta-2 adrenergic receptor (Homo sapiens) (UniProt P07550). As to the kind of experiment: Adrenergic beta2 receptor (ADRB2) small molecule antagonists, cell-based qHTS assay (AID 1963592). Also: series mostly up to about 92 µM; nearly all actives have a fitted effect of over 50% in size. In a few lines: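 Assay format: CHO-ADRB2 cells, 18-20hr seeding at 37C/5% CO2, then compound plus 1nM isoproterenol agonist mix for 0.5hr RT. Homogeneous time-resolved fluorescence cAMP detection after 1hr, expressed as 665/615 nm ratio.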

The target of assay [19] is D(2) dopamine receptor (Homo sapiens) (UniProt P14416). The assay is described as follows: Dopamine D2 receptor (DRD2) small molecule agonists, cell-based qHTS assay (AID 1963594). Also: nearly all actives have a fitted effect of over 35% in size. Summed up: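 HEK293 cells stably expressing DRD2 were cultured 24 h at 37 C, then given Ro20-1724 (0.1 mM final) and compounds for 10 min at room temperature. NKH477 (200nM) was then added for 30 min. cAMP was read by HTRF.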

The target is the same in assay [20]. The assay is described as follows: Dopamine D2 receptor (DRD2) small molecule antagonists, cell-based qHTS assay (AID 1963595; active = well fitted inhibition curve with a large enough effect in the signal ratio in the repeat runs, with a control signal flat; the % refers to the signal ratio). In a few lines: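 Antagonist mode in DRD2-HEK293 cells: after compound addition with 0.1 mM Ro20-1724, cells received quinpirole (12 nM) and NKH477 (200 nM) for 30 min at room temperature; HTRF cAMP read after 1 h detection.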

Chain of 5-hydroxytryptamine receptor 2A (Homo sapiens) (P28223 whole entry, looked up): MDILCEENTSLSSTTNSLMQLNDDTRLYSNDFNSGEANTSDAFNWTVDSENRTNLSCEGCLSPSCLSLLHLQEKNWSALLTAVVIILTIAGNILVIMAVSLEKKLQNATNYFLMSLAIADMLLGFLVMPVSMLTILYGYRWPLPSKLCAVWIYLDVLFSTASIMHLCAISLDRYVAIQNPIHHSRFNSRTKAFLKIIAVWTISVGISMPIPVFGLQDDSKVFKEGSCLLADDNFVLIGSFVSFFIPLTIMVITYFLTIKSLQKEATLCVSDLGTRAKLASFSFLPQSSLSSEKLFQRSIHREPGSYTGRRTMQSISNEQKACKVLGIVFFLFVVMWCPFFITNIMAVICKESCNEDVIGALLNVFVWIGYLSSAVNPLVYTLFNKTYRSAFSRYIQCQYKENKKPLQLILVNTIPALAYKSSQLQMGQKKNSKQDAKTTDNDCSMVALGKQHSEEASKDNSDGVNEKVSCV
Chain of D(2) dopamine receptor (Homo sapiens) (P14416 whole entry, looked up): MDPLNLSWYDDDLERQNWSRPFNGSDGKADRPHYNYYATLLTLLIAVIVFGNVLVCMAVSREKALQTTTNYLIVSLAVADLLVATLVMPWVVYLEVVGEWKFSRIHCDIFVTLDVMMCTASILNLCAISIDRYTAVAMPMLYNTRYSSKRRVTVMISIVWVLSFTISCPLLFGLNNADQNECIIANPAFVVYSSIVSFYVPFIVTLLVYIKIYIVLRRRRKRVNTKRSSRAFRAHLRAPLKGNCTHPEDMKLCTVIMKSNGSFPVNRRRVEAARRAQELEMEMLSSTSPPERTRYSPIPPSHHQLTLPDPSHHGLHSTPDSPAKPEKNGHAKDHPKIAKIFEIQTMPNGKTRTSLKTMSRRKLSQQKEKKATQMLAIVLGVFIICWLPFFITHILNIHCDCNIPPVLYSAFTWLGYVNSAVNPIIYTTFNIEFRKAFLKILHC
Chain of Gonadotropin-releasing hormone receptor (Homo sapiens) (P30968 whole entry, looked up): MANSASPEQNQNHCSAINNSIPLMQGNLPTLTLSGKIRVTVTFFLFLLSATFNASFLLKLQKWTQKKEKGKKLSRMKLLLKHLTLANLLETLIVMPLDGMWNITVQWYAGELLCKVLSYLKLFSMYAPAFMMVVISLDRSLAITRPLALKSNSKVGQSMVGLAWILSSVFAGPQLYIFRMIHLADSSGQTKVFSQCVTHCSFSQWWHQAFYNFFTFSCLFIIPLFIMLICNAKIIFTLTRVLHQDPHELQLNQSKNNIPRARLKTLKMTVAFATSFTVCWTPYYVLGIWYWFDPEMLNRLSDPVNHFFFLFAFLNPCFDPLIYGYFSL
Chain of KiSS-1 receptor (Homo sapiens) (Q969F8 whole entry, looked up): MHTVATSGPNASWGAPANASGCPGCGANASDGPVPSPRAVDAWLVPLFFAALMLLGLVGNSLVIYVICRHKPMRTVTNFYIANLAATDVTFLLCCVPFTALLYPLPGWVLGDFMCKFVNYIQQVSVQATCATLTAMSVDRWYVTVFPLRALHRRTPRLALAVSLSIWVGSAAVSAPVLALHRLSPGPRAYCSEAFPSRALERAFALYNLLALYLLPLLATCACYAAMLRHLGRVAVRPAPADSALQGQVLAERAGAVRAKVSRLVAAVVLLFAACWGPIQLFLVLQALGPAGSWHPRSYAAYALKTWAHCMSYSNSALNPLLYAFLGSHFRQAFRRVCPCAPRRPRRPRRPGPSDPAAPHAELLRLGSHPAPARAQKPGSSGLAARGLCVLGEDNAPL
Chain of Muscarinic acetylcholine receptor M1 (Homo sapiens) (P11229 whole entry, looked up): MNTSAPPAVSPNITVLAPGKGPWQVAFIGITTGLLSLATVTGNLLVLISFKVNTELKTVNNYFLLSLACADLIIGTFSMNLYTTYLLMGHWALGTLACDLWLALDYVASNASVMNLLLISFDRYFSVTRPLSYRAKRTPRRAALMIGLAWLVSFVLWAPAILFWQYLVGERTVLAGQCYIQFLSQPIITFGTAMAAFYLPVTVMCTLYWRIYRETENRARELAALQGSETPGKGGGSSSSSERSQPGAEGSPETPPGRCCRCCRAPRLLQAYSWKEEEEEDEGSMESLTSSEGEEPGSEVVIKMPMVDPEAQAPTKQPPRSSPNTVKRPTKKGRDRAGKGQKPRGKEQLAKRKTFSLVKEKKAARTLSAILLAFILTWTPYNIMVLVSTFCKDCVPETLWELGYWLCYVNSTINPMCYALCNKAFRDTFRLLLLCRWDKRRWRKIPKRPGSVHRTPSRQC
Chain of Beta-2 adrenergic receptor (Homo sapiens) (P07550 whole entry, looked up): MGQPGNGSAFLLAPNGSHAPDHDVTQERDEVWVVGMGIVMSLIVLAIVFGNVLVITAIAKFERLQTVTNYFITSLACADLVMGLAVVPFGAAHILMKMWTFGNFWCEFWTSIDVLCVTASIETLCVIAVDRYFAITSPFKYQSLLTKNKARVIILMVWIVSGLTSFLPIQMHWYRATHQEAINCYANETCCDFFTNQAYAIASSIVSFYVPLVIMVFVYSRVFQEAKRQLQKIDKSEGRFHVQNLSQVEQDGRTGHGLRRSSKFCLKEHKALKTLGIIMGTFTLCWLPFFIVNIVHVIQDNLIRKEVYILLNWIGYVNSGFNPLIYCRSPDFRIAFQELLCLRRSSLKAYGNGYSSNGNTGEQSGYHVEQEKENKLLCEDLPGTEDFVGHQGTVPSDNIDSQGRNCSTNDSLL

On to `CCCCCCCCCCCCCCCCC(=O)O`, for which the Potency entry in assay [1], in assay [2], in assay [3], in [6], in [7] and in assay [8] was “inactive” throughout. Besides, the Potency result in assay [9], in [10], in assay [11], in [12], in assay [13] and in [14] was “inactive” throughout. The Potency result in assay [15], in assay [16], in assay [17], in [18] and in [19] was “inactive” each time. Further, the result in assay [4] and in assay [5] was inactive.

On to `COC(C)OC`, for which the Potency result in assay [1], in assay [2], in [3], in assay [6], in [7] and in assay [8] was “inactive” each time. The Potency entry in [9], in [10], in assay [11], in assay [12], in assay [13] and in [14] was “inactive” each time. The Potency entry in [15], in assay [16], in [17], in assay [18], in [19] and in assay [20] was “inactive” in each case. For the same compound, the result in assay [4] and in [5] was inactive.

Take `CC1CCCO1` (centres undefined): the Potency entry in assay [1], in assay [2], in assay [3], in assay [6], in [7] and in [8] was “inactive” each time. Also, the Potency entry in assay [9], in assay [10], in assay [11], in assay [12], in [13] and in assay [14] was “inactive” each time. The Potency entry in [15], in assay [16], in assay [17], in assay [18], in assay [19] and in assay [20] was “inactive” in each case. The outcome in assay [4] and in assay [5] was inactive.

Turning to `CCCCCOC(=O)CCCC`, the Potency entry in assay [1], in [2], in [3], in [6], in assay [7] and in [8] was “inactive” in each case. In addition, the Potency entry in assay [9], in [10], in assay [11], in assay [12], in assay [13] and in [14] was “inactive” throughout. Further, the Potency entry in assay [15], in assay [16], in assay [17], in assay [18], in [19] and in assay [20] was “inactive” in each case. In addition, the outcome in assay [4] and in [5] was inactive.

With `Cc1cccc(C)c1NC(=O)c1cc(S(N)(=O)=O)c(Cl)cc1O`, the Potency result in assay [1], in assay [2], in assay [3], in [6], in assay [7] and in [8] was “inactive” each time. Besides, the Potency entry in assay [9], in assay [10], in assay [11], in assay [12], in assay [13] and in [15] was “inactive” in each case. For the same compound, the Potency entry in assay [16], in [17], in assay [18], in assay [19] and in assay [20] was “inactive” each time. Besides, the result in [4] and in [5] was inactive. Also, in [14], the Potency is 0.0033 µM (active).

On to `CC(O)CN(CCCN(C)C)CCCN(C)C` (centres undefined), for which the Potency entry in [1], in [2], in assay [3], in assay [6], in assay [7] and in assay [8] was “inactive” each time. Further, the Potency entry in assay [9], in [10], in assay [11], in [12], in assay [13] and in assay [14] was “inactive” in each case. Also, the Potency result in [15], in [16], in [17], in assay [18], in [19] and in assay [20] was “inactive” each time. Moreover, the outcome in assay [4] and in assay [5] was inactive.

Turning to `CC(C)(C)C1=CC(=O)C(C(C)(C)C)=CC1=O`, the Potency result in assay [1], in [3], in assay [6], in assay [7], in assay [8] and in assay [9] was “inactive” in each case. For the same compound, the Potency entry in [10], in assay [11], in assay [12], in [14], in assay [15] and in assay [16] was “inactive” each time. In addition, the Potency entry in assay [17], in assay [18], in assay [19] and in assay [20] was “inactive” in each case. Also, the Potency in [2] was 26.6 µM (active); in [13], 3.79 µM (active). Besides, the outcome in assay [4] and in assay [5] was inactive.

For the origin of these results see PubChem BioAssay (Tox21).
